This is part of a sample that, as a whole, favours compounds with a hit. Of some 83,000 tested, about 20% had one in any assay.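 Activity criterion: percent growth below 10, measured after cells in 96-well plates were exposed to a single compound concentration for 48 hours.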 Calls of active or inactive are those of the source.
These compounds were tested on LOX IMVI melanoma (assay: NCI-60 one-dose screen, 48 h (100 = growth as untreated, 0 = no growth, -100 = all killed)). Conditions: 10 µM unless noted.
Experimental: Growth inhibition of the LOX IMVI human tumor cell line is measured as a screen for anti-cancer activity. Cells are grown in 96 well plates and exposed to the test compound for 48 hours. Compounds are tested at a single concentration, which is 10^-5 M for most compounds. The reported endpoint is percent growth (GI% or GIPRCNT), where numbers from 0 - 100% represent growth inhibition, and numbers from -100% - 0 represent cell death. For example, a value of 40 represents 60% growth inhibition. A value of 0 means no net growth occurred over the course of the experiment. A value of -40 indicates 40% of cells at the beginning of the experiment died by the end of the experiment. A value of -100 means all cells are dead at the end of the experiment.
NCI-60 Human Tumor Cell Lines Screen was performed using the standard one-dose NCI protocol, which is described in more detail at https://dtp.cancer.gov/discovery_development/nci-60/default.htm.
Compounds with GIPRCNT values below 10 were considered active. Activity score was based on GIPRCNT using the following formula: […]
Score is 0 for GIPRCNT values of 100 or above, 50 for GIPRCNT values of 0, and 100 for GIPRCNT values of -100.

`CC12CCC3C(=CCc4cc(O)ccc43)C1CCC2=O` (stereo not given) was tested. Which growth did it give?
The growth was 102% (inactive).

How did the growth turn out when `O=C(Nc1ccccc1)c1cc(-n2cnc([N+](=O)[O-])c2)cc(-n2cnc([N+](=O)[O-])c2)n1` was run?
The growth was 94.2% (inactive).

Which growth does the source give for `COc1cc(/C=C\C(C)=N\Nc2ccccc2)ccc1O` here?
Its growth is 73.1% (inactive).

How did the growth turn out when `COc1ccc(CNC(=O)c2c(C)n([O-])c3cc(F)c(F)cc3[n+]2=O)cc1` was run?
Its growth is 57.1% (inactive).

How did the growth turn out when `COc1ccc2nc(-c3ccc(Cl)cc3)cc(-c3nnc(SCC(=O)Nc4ccc(C(C)=O)cc4)n3-c3ccccc3)c2c1` was run?
Its growth is 105% (inactive).

Which growth does the source give for `O=C(Nc1cccc(Cl)c1)Nc1cccc(Cl)c1` here?
The growth was 89.1% (inactive).

With `Cc1cc(C)c(C(=O)c2cccs2)c(C)c1` as the compound, how does the growth read?
Its growth is 102% (inactive).

Which growth does the source give for `C=CCN(/C=C/CN(CC=C)CC=C)CC=C` here?
The growth was 103% (inactive).

How did the growth turn out when `CN1CCN(CCCCCN=c2cc3c(=O)n(CCCCCN4CCN(C)CC4)c(=O)c4c(NCCCCCN5CCN(C)CC5)cc5c(O)n(CCCCCN6CCN(C)CC6)c(=O)c2c5c4-3)CC1` was run?
The growth was 1.9% (active).

Which growth does the source give for `COc1ccc(-c2cc(-c3nnc(SCC(=O)Nc4ccc(C(C)=O)cc4)n3-c3ccccc3)c3ccccc3n2)cc1OC` here?
The growth was 98.1% (inactive).

With `CN1CCN(c2nc3scc(-c4ccccc4)c3c(=O)[nH]2)CC1` as the compound, how does the growth read?
Its growth is 95.9% (inactive).

With `N#Cc1c(-c2ccccc2)cc(-c2ccccc2)n(CCC(=O)O)c1=O` as the compound, how does the growth read?
The growth was 51% (inactive).

How did the growth turn out when `CN1CCN(CCCOc2ccc3ncnc(Nc4ccc(OCc5cccc(F)c5)c(Cl)c4)c3c2)CC1` was run?
Its growth is -92.9% (active).

With `COCCOCCOCCOCCOc1ccc2c(c1)C(=O)c1nc3ncccc3c(=O)n1-2` as the compound, how does the growth read?
Its growth is -87.7% (active).

With `CCC(=O)Nc1cc2c(cc1Cl)-c1ccccc1C2` as the compound, how does the growth read?
Its growth is 88.2% (inactive).

`CC(C)N(Cc1ccccc1)c1c(S)ssc1=S` was tested. Which growth did it give?
Its growth is 10.1% (inactive).

With `Cc1[nH]ccc2cc3nc4ccccc4c3cc12` as the compound, how does the growth read?
Its growth is 12% (inactive).

How did the growth turn out when `O=C(Nc1nc2ccc(OC(F)(F)F)cc2s1)c1ccc(F)cc1` was run?
The growth was 11.3% (inactive).

Which growth does the source give for `CN(C)CCC(=O)Nc1ccc(-n2cc(-c3cccc(NC(=S)Nc4cccc(-c5cn(-c6ccc(NC(=O)CCN(C)C)cc6)nn5)c4)c3)nn2)cc1` here?
The growth was 19.3% (inactive).

How did the growth turn out when `O=C(O)c1ccc(CNS(=O)(=O)c2ccc3ccccc3c2)cc1` was run?
The growth was 100% (inactive).

`O=C1C=CC(=O)N1c1ccccn1` was tested. Which growth did it give?
The growth was 93.6% (inactive).

`Cc1ccccc1NC(=O)NC(CC(N)=O)c1ccc2c(c1)nc(-c1cccc(Oc3ccc(C(C)(C)C)cc3)c1)n2CCCN1CCCCC1C` (stereo not given) was tested. Which growth did it give?
The growth was -73% (active).

For `O=C1C(=O)/C(=C/c2ccccc2)CCCCCC/C1=C/c1ccccc1`, which growth is on record?
The growth was -73.5% (active).

Which growth does the source give for `Oc1ccc(/C=N/Nc2nc3ccccc3s2)c(O)c1` here?
Its growth is 21.3% (inactive).

Which growth does the source give for `O=C(Nc1ccccc1S)c1ccccc1` here?
The growth was 84.9% (inactive).

With `CC1c2ccccc2-c2ccccc2N1C` (stereo not given) as the compound, how does the growth read?
Its growth is 94.6% (inactive).

`COc1cc(/C=N/NC(=O)c2ccc(C(F)(F)F)nc2Nc2cc(Cl)ccc2C)cc(OC)c1OC` was tested. Which growth did it give?
Its growth is 102% (inactive).

Which growth does the source give for `CC(=O)c1ccccc1NC(=O)C(C)(c1ccccc1)c1ccccc1` here?
Its growth is 81.8% (inactive).

Which growth does the source give for `COc1ccc(CCN2C(=O)CCC3=C2CCCC3=O)cc1OC` here?
Its growth is 98.8% (inactive).

For `CCOC(=O)CCC(=O)O[C@H]1[C@H](O[C@@H]2[C@@H](C)[C@H](O[C@H]3C[C@@](C)(OC)[C@@H](O)[C@H](C)O3)[C@@H](C)C(=O)O[C@H](CC)[C@@](C)(O)[C@H](O)[C@@H](C)C(=O)[C@H](C)C[C@@]2(C)O)O[C@H](C)C[C@@H]1N(C)C`, which growth is on record?
The growth was 102% (inactive).

For `CCN(Cc1cccc(S(=O)(=O)[O-])c1)c1ccc(C(=C2C=CC(=[N+](CC)Cc3cccc(S(=O)(=O)O)c3)C=C2)c2ccccc2S(=O)(=O)O)cc1`, which growth is on record?
The growth was 96% (inactive).

`O=C(NCCNC(=O)Oc1cccc2ccccc12)Oc1cccc2ccccc12` was tested. Which growth did it give?
The growth was 81.9% (inactive).

Which growth does the source give for `CC[C@H]1CN2CCc3cc(OC)c(OC)cc3C2C[C@@H]1CC1NCCc2cc(OC)c(OC)cc21` (stereo not given in full) here?
The growth was -27.8% (active).

For `CCN(CC)c1ccc(C(=C2C=CC(=[N+](CC)Cc3cccc(S(=O)(=O)O)c3)C=C2)c2ccc(N(CC)Cc3cccc(S(=O)(=O)O)c3)cc2)cc1`, which growth is on record?
Its growth is 35.4% (inactive).

With `CCCCCCCSc1ncnc2[nH]ncc12` as the compound, how does the growth read?
The growth was 65.9% (inactive).

Which growth does the source give for `O=C1c2cccc(NCCN=Cc3ccccc3O)c2C(=O)c2c(NCCN=Cc3ccccc3O)cccc21` here?
The growth was -3.1% (active).

`C=CCNC(=O)/C(=C/c1cccc([N+](=O)[O-])c1)NC(=O)c1ccccc1` was tested. Which growth did it give?
The growth was 93.4% (inactive).

With `O=C(O)CCC(=O)OC[C@@H](NC(=O)C(Cl)Cl)[C@H](O)c1ccc([N+](=O)[O-])cc1` as the compound, how does the growth read?
Its growth is 96.7% (inactive).

Which growth does the source give for `N#Cc1ncc(-c2ccc(C(F)(F)F)cc2)c(NC2CCCCCC2)n1` here?
Its growth is 32.5% (inactive).

Which growth does the source give for `Cn1cnc([N+](=O)[O-])c1Sc1nc(N)nc2nc[nH]c12` here?
The growth was 6.74% (active).
